An excerpt weighted towards active compounds, which were near 7% of everything screened.
DRD3 antagonist: D3 dopamine receptor (human) antagonism; max response, negative = inhibition, %; AID 652054; 360,000 compounds, 2.5% hits; D3R cells, DiscoveRx beta-arrestin luminescence, antagonist mode; stronger effect = lower value; P35462; in the data active means max response below about -50%; inconclusive means no clear call, values can overlap the other calls
Target sequence (P35462 whole entry, looked up): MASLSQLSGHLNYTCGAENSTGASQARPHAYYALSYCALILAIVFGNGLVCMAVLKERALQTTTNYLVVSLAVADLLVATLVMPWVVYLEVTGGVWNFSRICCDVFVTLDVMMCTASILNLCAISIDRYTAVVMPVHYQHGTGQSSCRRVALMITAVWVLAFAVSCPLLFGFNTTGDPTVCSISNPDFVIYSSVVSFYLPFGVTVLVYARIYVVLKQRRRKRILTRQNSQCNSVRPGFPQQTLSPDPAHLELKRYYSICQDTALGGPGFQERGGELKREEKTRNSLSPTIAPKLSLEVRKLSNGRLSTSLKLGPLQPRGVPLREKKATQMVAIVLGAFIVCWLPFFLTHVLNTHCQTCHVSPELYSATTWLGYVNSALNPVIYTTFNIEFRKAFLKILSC
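Cells expressing the human receptor were seeded at 1500 cells/well, incubated overnight at 37 degrees C in 5% CO2, then exposed to library compounds with dopamine controls for 90 minutes at 37 degrees C before luminescent detection.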
ATXN viability: cell viability loss in ATXN counter-screen; S2 cells (HEK-293 line with an ATXN2-luciferase reporter) viability, CellTiter-Fluor protease fluorescence, 24 h; Potency, µM (titrated, usually from 56.7 µM), usual class: cytotoxic; 400,000 compounds, 0.49% hits; AID 651635; further: nearly all actives have a fitted effect of over 40% in size
ATXN2 expr inh: reduces ATXN2 reporter expression in HEK-293 cells. HEK-293 ATXN2-luciferase reporter, luminescence, 24 h. Potency, µM (series often up to 57 µM), hits mostly inhibitors. 360,000 compounds, 0.72% hits; further: nearly all actives have a fitted effect of over 55% in size
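ATXN2-luciferase reporter cells (luciferase flanked by upstream and downstream ATXN2 gene portions) were treated 24 h at 37 °C with compounds at up to 57 uM. SteadyGlo luminescence gave expression; GF-AFC fluorescence gave viability.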
Integrin act MD: activators of alpha7 integrin expression for muscular dystrophy; Potency, µM (highest dose often 38.3 µM), most hits filed as activators; 350,000 compounds, 0.064% hits; AID 624291; alpha7betagal myoblasts, beta-gal FDG fluorescence, 48 h; further: nearly all actives have a fitted effect of over 60% in size
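alpha7betagal+/- myoblasts (passage 13, 250/well) treated 48 h at 37C with compounds at 1:260 dilution of DMSO stock. Lysed, then beta-galactosidase activity read as FDG fluorescence (ex 480/em 540) after 30 min, with pre-read for autofluorescence.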
D3 ag: agonists of human D3 dopamine receptor | P35462 | D3R DiscoveRx beta-arrestin cells, luminescence, 90 min | max activation, % | 410,000 compounds, 0.58% hits; in the data active means max activation above about 30%
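Agonist mode: compounds and dopamine controls were applied to plated cells for 90 min at 37 degrees C after an overnight attachment at 1500 cells/well. Luminescent read-out followed 30 - 60 minutes at room temperature with DiscoveRx detection reagent.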
IL1B secr inh: inflammasome signaling inhibition, IL-1 beta readout | THP-1 LPS/ATP IL-1B secretion, AlphaLISA, 16 h; stronger effect = lower value | activity change, % at 57.5 µM | 360,000 compounds, 4.7% hits; in the data active means activity change below about -50%; inconclusive means mostly about -30% to -49%
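Secreted IL-1B measured by AlphaLISA bead assay after 16 h compound exposure of THP-1 cells; compounds (final up to 57.5 uM) added 1 h before LPS (250 ng/mL) and ATP (1.25 mM) stimulation; lower signal means less secretion.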
Numbers stand for hits; - = inactive; ? = inconclusive; . = not tested or not shown. Unless noted, the call rests on the fitted dose curve; in most records, active means well fitted curve in the direction sought with a large enough effect; inconclusive means small, poorly fitted or top-dose-only effect, or another doubt; inactive means no such curve, though single readings can be large; an effect the other way counts as inactive or inconclusive.

SMILES	DRD3 antagonist	ATXN viability	ATXN2 expr inh	Integrin act MD	D3 ag	IL1B secr inh
O=C(c1ccccc1)N1CCN=C1SCc1ccc([N+](=O)[O-])cc1	-	-	-	-	-	-
COc1ccc(CCNc2oc(Cc3cccc4ccccc34)nc2C#N)cc1OC	-60.1	?	?	-	-	?
O=C(Nc1cc(S(=O)(=O)N2CCOCC2)ccc1-n1cncn1)c1ccc(Cl)cc1	-	-	-	-	-	?
O=C(NCC1CCCN1S(=O)(=O)c1cccs1)c1ccc([N+](=O)[O-])cc1 (stereo not drawn)	-	-	-	-	-	-
CNC(=S)N1C2CCCC1CC(NC(=O)c1ccc(C)cc1)C2 (stereo not drawn)	-	-	.	-	-	-
COc1ccccc1NC(=O)Cn1c(=O)n(-c2ccccc2Cl)c(=O)c2sc3ccccc3c21	.	?	-	.	-	.
O=C(CCN1C(=O)C2C3C=CC(C3)C2C1=O)N1CCN(c2ccccc2F)CC1 (stereo not drawn)	-	-	-	-	-	-
c1ccc2c(c1)ncc1cccn12	-	-	-	-	-	-
Clc1nssc1=Nc1ccc(Br)cc1	-	?	-	-	-	-97
COc1ccc2c(C)cc(N3CCCCCC3)nc2c1	?	-	-	-	-	-67
COc1cc2c(Nc3ccc(Cl)c(Cl)c3F)ncnc2cc1OCC1C[C@@H]2CN(C)C[C@H]2C1	.	.	30.6µM	.	.	.
Cc1c(C#N)c(NC(=O)CCl)n(Cc2ccccc2)c1C	-	8.4µM	11µM	-	-	-57
Cc1cccc(/C=N/Nc2cc(N3CCOCC3)nc(N3CCOCC3)n2)c1	-	-	-	-	-	-78
COC1(OC)C=CC(=O)C=C1NC(=O)c1ccccc1OC(C)=O	.	14µM	18µM	.	.	.
COc1ccc(Nc2nc(N3CCCC3)nc3ccccc23)c(OC)c1	-	20µM	10µM	-	-	-99
Cc1ccc(CS(=O)(=O)c2ccc(C(=O)N3CCCCC3)cc2[N+](=O)[O-])cc1	-	-	-	-	-	-
O=C1Nc2ccc(F)cc2C12Nc1ccccc1-c1nnc(SCc3ccccc3Cl)nc1O2 (stereo not drawn)	?	-	-	-	-	-
Clc1ccc(SCCOCCN2CCc3ccccc3C2)cc1	-88	-	?	-	-	?
CCN(CC)S(=O)(=O)c1ccc(Cc2ncc(C(F)(F)F)cc2Cl)s1	?	-	-	-	-	-58
COc1ccc2c(c1)CCc1c(C(=O)Nc3ccc(OC)c(OC)c3)noc1-2	-	-	-	-	33.9	-
NC(c1csc(NC(=O)Nc2ccccc2Cl)n1)C1CCCCC1 (stereo not drawn)	-	-	-	.	58	-
O=C(Cc1ccccc1)Nc1nc(-c2ccc(F)c(F)c2)cs1	-	.	-	-	-	-
CS/C(=N/S(=O)(=O)c1ccc(C)cc1)c1ccccc1	-	-	-	-	-	-55
COc1ccc(OC)c(-n2c(SCC(=O)Nc3cc(C)on3)nnc2-c2c[nH]c3ccccc23)c1	-51.3	-	-	-	-	-
COc1cccc(NC(=O)Cn2nnc(-c3ccccc3N)n2)c1	-	-	-	-	-	-
SMILES	DRD3 antagonist	ATXN viability	ATXN2 expr inh	Integrin act MD	D3 ag	IL1B secr inh
Cc1ccc(C)c(-c2cc(C(=O)Nc3nccs3)c3ccccc3n2)c1	-	-	-	-	32	-
COc1ccc(N/N=C(\C=N\O)C(=O)c2ccc(OC)cc2)cc1	-	?	-	-	-	-
O=C(CN1CCN(c2ccccc2F)CC1)Nc1ccc2c(c1)CCC2	-	-	-	-	-	-
CCN(CC)CCCNC(=S)N1CCN(c2nc(-c3ccc(F)cc3)cs2)CC1	-52	?	?	-	-	-58
NS(=O)(=O)c1cc(C(=O)OCC(=O)Nc2ccccc2[N+](=O)[O-])ccc1Cl	-	-	-	-	-	-
FC(F)(F)c1cccc(CN2CCC(c3cc(-c4cccs4)n[nH]3)CC2)c1	-80	?	?	-	-	-217
COc1cc2c(cc1OC)[C@@H](Cc1ccc(OCCC#N)cc1)N(C)CC2	-	-	-	-	-	-
Cc1nc2ccn(Cc3cccnc3)c(=O)c2cc1C(=O)Nc1ccc(OC(F)(F)F)cc1	.	?	?	.	-	.
CCOC(=O)C(=CNc1cc(C)nn1-c1ccc(C)cc1)C(=O)OCC	-	?	-	-	-	-
COc1ccc(Nc2nnc(Cc3ccncc3)c3ccccc23)c(OC)c1	-	-	-	?	-	-57
CCOC(=O)c1ccc(N=Nc2c(C)c(C#N)c(O)[nH]c2=O)cc1	-	?	-	-	-	-
C=CCNCCOc1ccccc1-c1ccccc1	-64	-	-	-	-	?
COc1cccc2oc3cc(C#Cc4ccccn4)ccc3c(=O)c12	-	-	-	-	-	-55
COc1ccc(OC)c2sc(N3CCc4ccccc4C3)nc12	-	-	-	-	-	-
Cc1noc2ncnc(Sc3c(Cl)cccc3Cl)c12	-	-	-	-	-	-115
Cc1cc(Cl)ccc1OCCCC(=O)Nc1cc(S(=O)(=O)N2CCOCC2)ccc1N1CCOCC1	-	-	.	-	-	-
Cc1ccc(CN(Cc2ccco2)C(=O)COc2c(C)cc(C)cc2C)cc1	.	-	?	.	-	.
Cc1ccc(C2NC(=O)c3c(sc4c3CCN(C)C4)N2)s1 (stereo not drawn)	-55	-	-	-	-	-
COc1ccc(NC(=O)CN2CCN(c3c(C)cc(C)cc3C)CC2)cc1	-	-	-	-	-	-
CCOC(=O)c1cnc2c(OC)cccc2c1N1CCN(c2ccccc2OC)CC1	-	-	-	-	-	-97
Brc1ccc(CN2CCN(c3ccccc3)CC2)o1	-	-	-	-	-	-
O=C1CCCN1CCC12CC3CC(CC(C3)C1)C2	-	-	-	-	-	-
COc1ccccc1N1CCN(CC(O)COc2ccc(S(=O)(=O)N3CCOCC3)cc2)CC1 (stereo not drawn)	-81	-	-	-	-	-
COc1cccc(OCC(O)CN2CCN(c3ccc(F)cc3)CC2)c1 (stereo not drawn)	?	-	-	-	-	-
Cc1nn2c(NCc3cccnc3)c3c(nc2c1-c1ccccc1)CCC3	-	-	-	-	-	-76
Clc1nssc1=Nc1nncs1	-	?	?	-	-	-73
